This passage reports Potency results from PubChem BioAssay (Tox21).

Activity calls are given as the source filed them. Where a call stands in place of a potency, no number is given. The call rests on the fitted dose curve.

The assay can be described thus: G protein-coupled receptor (GPCR) small molecule agonists, calcium flux assay: HEK293 wild type cell line counter screen (AID 1920065). The conditions noted are these: HEK293 WT calcium flux, fluorescence, agonist mode; series mostly up to 57.6 µM. From the text: U.S. Tox21 Program National Center for Advancing Translational Sciences [NCATS] Division of Preclinical Innovation [DPI] U.S. Environmental Protection Agency [EPA] National Institutes of Environmental Health Sciences [NIEHS] National Toxicology Program [NTP] U.S. Food and Drug Administration [FDA] Assay overview: The increased intracellular calcium release that occurred upon G protein-coupled receptor (GPCR) activation led to the frequent use of calcium flux assays to detect GPCR activation. For the purpose of studying and screening compounds that may activate GPCR, receptor-overexpressing models were typically generated using Hek293 wild-type (WT) cells. In order to eliminate the compounds that may have induced calcium release for non-specific activation, a counter-assay utilizing calcium flux on Hek293 WT cells was performed. The data were formulated in order to serve as a control for any calcium flux detection utilizing Hek293 cells with either GPCR overexpression or gene modification. The procurement of Hek293 WT cells from ATCC. Fluorescence intensity can be utilized to determine the activation of the compound in a calcium flux assay. As a counter control, this cell line was utilized to screen the Tox21 10K compound library.
Assay Protocol Summary: Hek293 cells were dispensed at 1500cells/4uL/well in 1536-well black wall/clear bottom plates using a multidrop dispenser. After the assay plates were incubated at a 37 C/5% CO2 incubator for 18 hours, 4 uL of Calcium Dye Solution was added to each well. The plates were incubated at 37 C for 1 hour. For agonist mode, 23 nL of compounds dissolved in DMSO, positive control (ATP) or DMSO only was transferred to the assay plate by a pin tool station. The fluorescence intensity in the plates was measured using FDSS 7000EX kinetic plate reader with a filter set of Ex/Em=480/540 for 3 min at 1 sec intervals. Each test compound was measured at 15 concentrations and in triplicates.
On the technique in general: Calcium flux is commonly read through the fluorescence of an indicator in the cells.
On to `O=S(=O)(Oc1ccc(Cl)cc1)c1ccc(Cl)cc1`, for which the Potency entry was “inactive”.
Regarding `CCCC[n+]1cccc(C)c1`, the Potency entry was “inactive”.
Take `CC(C=O)Cc1ccc2c(c1)OCO2` (stereo not given): the Potency result was “inactive”.
Regarding `N#CCCO`, the Potency result was “inactive”.
With `COc1cc(OC)nc(NC(=O)NS(=O)(=O)c2ncccc2C(=O)N(C)C)n1`, the Potency entry is “inactive”.
For the compound `CCCOC(=O)c1cncn1C(C)c1ccccc1` (stereo not given), the Potency entry is “inactive”.
With `CCOP(OCC)OCC`, the Potency entry is “inactive”.
For `CC(C)C1(C)N=C(c2ncccc2C(=O)O)NC1=O` (stereo not given) the value was “inactive”; for `CN1C[C@H](C(=O)N[C@]2(C)O[C@@]3(O)[C@@H]4CCCN4C(=O)[C@H](Cc4ccccc4)N3C2=O)C=C2c3cccc4[nH]cc(c34)C[C@H]21`, “inactive”.
Turning to `CCCCn1cc[n+](C)c1`, the Potency entry is “inactive”.
Take `ClC(Cl)c1ccccc1`: the Potency entry is “inactive”.
With `C=C(C#N)CCC#N`, the Potency result is “inactive”.
For `CCCC(=O)Cl`, the Potency result is “inactive”.
On to `CCNc1nc(Cl)nc(NC(C)C)n1`, for which the Potency entry is “inactive”.
With `O=[N+]([O-])c1ccc([As](=O)(O)O)cc1`, the Potency entry is “inactive”.
For `CCCC(C)(COC(N)=O)COC(N)=O`, the Potency result is “inactive”.
For `O=Cc1ccco1`, the Potency entry is “inactive”.
For the compound `COc1ccc(C=O)cc1`, the Potency result is “inactive”.
Turning to `NC(=O)CN1CCCC1=O`, the Potency result is “inactive”.
For `Cc1nn(-c2cc(NS(C)(=O)=O)c(Cl)cc2Cl)c(=O)n1C(F)F` the value was “inactive”; for `C[C@]12C=CC3=C4CCC(=O)C=C4CC[C@H]3[C@@H]1CC[C@@H]2O`, “inactive”.
For the compound `O=[N+]([O-])c1c(Cl)c(Cl)c(Cl)c(Cl)c1Cl`, the Potency result was “inactive”.
Consider `CCCCOC(=O)c1ccccc1C(=O)O`, for which the Potency entry was “inactive”.
As for `N#CCBr`, the entry is “inactive”; as for `CNC(=O)Oc1c(C(C)(C)C)cc(C)cc1C(C)(C)C`, “inactive”; as for `CCC(Br)(CC)C(=O)NC(N)=O`, “inactive”.
Take `O=C/C(Cl)=C(/Cl)C(=O)O`: the Potency result was “inactive”.
On to `CCSC(=O)N1CCCCCC1`, for which the Potency entry was “inactive”.
For `C#CCO` the value was “inactive”; for `CCCCCCCCn1sccc1=O`, “inactive”.
For `COCCC#N` the value was “inactive”; for `C=CC1(C)OC(=O)N(c2cc(Cl)cc(Cl)c2)C1=O` (stereo not given), “inactive”; for `CN1CSC(=S)N(C)C1`, “inactive”.
As for `CCn1cc[n+](C)c1`, the Potency entry was “inactive”.
For the compound `Oc1cc(Cl)ccc1Cl`, the Potency result is “inactive”.
Regarding `CNC(=O)Oc1ccccc1C1OCCO1`, the Potency result was “inactive”.
Turning to `C=C1CC[C@@]2(O)[C@H]3Cc4ccc(O)c5c4[C@@]2(CCN3CC2CC2)[C@H]1O5`, the Potency entry was “inactive”.
`c1ccc(N=Nc2ccccc2)cc1`: the Potency result was “inactive”.
As to `Nc1ccc(Br)cc1`, the Potency result is “inactive”.
As for `COP(=S)(OC)SCn1nnc2ccccc2c1=O`, the Potency entry was “inactive”.
